Test: enhancers of NK cell killing of ovarian tumor cells, primary screen, imaging, OVCAR3, primary NK cells, calcein-AM imaging (AID 1508625);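 also: compound given to NK cells 16 h before adding targets at 1.5 to 1 ratio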
Details: OVCAR3 lysis by primary NK cells, at 5 µM; z-score: measured here: robust Z-score, single-point normalisation

Structure (SMILES)	corrected activity, negative = more killing [%]	z-score
CCOc1cccc(C(O)CNC)c1 (configuration not stated)	0.0567	0.0176
COc1ccc(C2(CN)CCCC2)cc1OC	-1.26	-0.675
C=CCON=C(CCC)C1C(=O)CC(C)(C)C(C(=O)OC)C1=O (configuration not stated)	-4.48	-1.77
FC(F)(F)c1ccc(CNCCc2ccc3c(c2)OCO3)cc1	-3.37	-1.07
CCCC12CN3CCN(CC(C3)C1O)C2 (configuration not stated)	0.145	0.0449
CCC(C)N1CCN(Cc2cccc(Cl)c2)CC1 (configuration not stated)	-0.307	-0.137
CCOP(=S)(OCC)SCC(=O)c1c(O)cc(C)oc1=O	-2.68	-1.01
O=c1cccc2n1C[C@H]1C[C@@H]2CN(Cc2ccccc2F)C1	-2.76	-1.43
O=c1c2ccccc2nc(-c2ccco2)n1-c1ccc(Cl)cc1	-0.835	-0.329
O=[N+]([O-])c1ccccc1CNCCc1cccc(F)c1	-3.35	-1.06
COc1ccccc1CC(C)NC1CCCc2c1[nH]c1ccc([N+](=O)[O-])cc21 (configuration not stated)	2.84	1.24
CC12CN3CN(C1)CC(C)(C3)C2=NN	-6.15	-2.42
CC(Cc1ccccc1F)NC1CCCc2c1[nH]c1ccc([N+](=O)[O-])cc21 (configuration not stated)	-1.36	-0.594
CCCCCn1c(=O)c(C(=O)Nc2cccc(OC)c2)c(O)c2ccccc21	-0.341	-0.108
CCOC(=O)CN1C(=O)NC2(CCN(C)CC2)C1=O	-3.8	-1.02
O=S1(=O)CC2(N3CCOCC3)CCCCC21 (configuration not stated)	-5.53	-1.76
Cc1ccc(OCC(=O)N2CCN(C3CCCCC3)CC2)cc1	-3.64	-1.62
Cc1cnc2cccc[n+]2c1C	0.645	0.254
CCN(CC)CCCn1c(=S)[nH]c2cc(Cl)ccc2c1=O	-4.51	-1.2
COc1cccc(CCNCc2ccc(C)cc2C)c1	-4.05	-1.29
O=[N+]([O-])c1ccc(NCCc2ccccc2)c2ncccc12	1.61	0.498

Source: PubChem BioAssay AID1508625 (Wald Lab, School of Medicine, Case Western Reserve …, 2021)
